# Results reported in PubChem BioAssay AID1508622 (National Center for Advancing Translational Sciences (NCATS), 2021).
# Unmarked numbers belong to inactive results. The source made the active and inactive calls. Calls come from the whole dose curve; as a rule, active = well fitted activation curve with a large enough effect; inconclusive = small, poorly fitted or top-dose-only effect; inactive = no such curve, though single readings can be large or run the other way.
# Assay: Confirmatory qHTS for Identification of Small Molecule Activators of Huntingtin-Antisense Promoter Activity
# Settings: HEK293 HTT-AS promoter firefly luciferase reporter, 24 h; series mostly up to 57.5 µM; activity change, positive = activation: at the top concentration
# Method in brief: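 Activity normalized between vehicle control (0%) and zero RLU (-100%) from firefly luminescence (Dual-Glo). Compounds, up to 57.5 uM final, incubated 24 h at 37C on HEK293 reporter cells plated 24 h earlier.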
# Potency is the fitted concentration of half-maximal effect.
Structure (SMILES),"activity change, positive = activation [%]",Potency
CCc1c(C)sc2c1CCN(C(=O)Nc1ccc(F)c(Cl)c1)C2c1ccc(F)cc1 (centres undefined),-76.5,–
Cc1cccc(CSc2cn(CC(=O)N3CCOCC3)c3ccccc23)c1,–,3.01 µM (active)
COc1ccc(-c2nc(N3CCOCC3)c3sc(CN(C)c4ncc(C(=O)NO)cn4)cc3n2)cn1,2.64,–
CCOc1ccc(CNC(=O)c2ccc(Sc3ccc(Cl)cc3)c(NC(C)=O)c2)cc1OC,-61.1,–
Cc1cc(NC(=O)CN(C)S(=O)(=O)c2ccc3c(c2)CCC(=O)N3)ccc1Br,-43.3,–
Cc1ccc(-n2ccnc(NCCc3ccc(S(N)(=O)=O)cc3)c2=O)c(C)c1,-32.3,–
Cc1ccc(-c2nnc(Nc3ccc(F)cc3)c3ccccc23)cc1S(=O)(=O)NC(C)C,-23.9,–
O=C1CCCc2cc(S(=O)(=O)NCC3CCC(C(=O)Nc4ccc(Cl)cc4)CC3)ccc2N1 (centres undefined),-23.6,–
FC(F)(F)c1cccc(Nc2c3c(nc4ccc(Cl)cc24)CCC3)c1,-57.1,–
Cc1ccc(C)c(N2CCN(C(=O)C3CCN(c4nc(-c5ccc(C(C)C)cc5)no4)CC3)CC2)c1,-94.5,–
Cc1ccc(-c2cc(N)n(Cc3cccc(Cl)c3)n2)cc1,-47.6,–
COc1ccc(NC(=O)C(=O)c2cc(C)n(-c3ccc(C)cc3)c2C)cc1Cl,-74.2,–
Cc1ccccc1CNC(=O)c1ccc(-c2nc(CS(=O)(=O)c3ccccc3)c(C)o2)cc1,-41.5,–
Cn1cnc(S(=O)(=O)N2CCC(C(=O)Nc3ccc(Cl)c(C(F)(F)F)c3)CC2)c1,-54.1,–
CCN(Cc1ccccc1)C(=O)C1CCN(S(=O)(=O)c2c(C)noc2/C=C/c2ccc(C)cc2)CC1,-5.97,–
COc1ccc(-n2nc3c(N4CCCC(C(=O)NCCc5ccc(C)cc5)C4)nnc(C)c3c2C)cc1 (centres undefined),-45.7,–
CCSc1ncc(Cl)c(C(=O)Nc2ccc(S(=O)(=O)N3CCCCC3)cc2)n1,-39.5,–
CCN1C(=O)c2ccccc2Sc2ccc(NC(=O)Nc3ccccc3OC)cc21,-26.7,–
Cc1ccc(C)c(N2CCN(S(=O)(=O)c3ccc(C(=O)N(C)C)s3)CC2)c1,-84.7,–
CCOc1ccc(NC(=O)CN(c2ccc(Cl)cc2C)S(=O)(=O)c2ccccc2)cc1,-35.9,–

Structure (SMILES),"activity change, positive = activation [%]",Potency
COc1cc(CN(C(=O)COc2ccc(Br)cc2)c2ccccn2)cc(OC)c1OC,-54.6,–
COc1ccc(CNC(=O)c2ccc3c(c2)CCN3S(=O)(=O)c2ccc(C)cc2)cc1,-20.3,–
CCOC(=O)c1ccc(C#Cc2ccc3c(c2)C(C)(C)CCS3)nc1,-25.9,–
CCN(CC)S(=O)(=O)c1ccc(C(=O)NCCSc2c(-c3ccc(OC)cc3)[nH]c3ccccc23)cc1,-9.42,–
O=C(Nc1ccc(F)cc1)C1CCN(S(=O)(=O)c2ccc3c(c2)CCCN3C(=O)C2CCC2)CC1,-39.7,–
CC(C)(C)C(=O)NCCc1nc2ccccc2n1CCCCOc1ccc(Cl)cc1,-34.8,–
O=C(c1ccc(CS(=O)c2ccccc2Cl)o1)N1CCN(c2cccc(C(F)(F)F)c2)CC1 (centres undefined),-54,–
Cc1cccc(-c2nc(SCC(=O)Nc3ccc4c(c3)OCO4)c(-c3ccccc3)[nH]2)c1,-19.4,–
COc1ccc(CNC(=O)c2oc3c(c2C)-c2nn(Cc4ccccc4Cl)cc2CC3)cc1,-26,–
CN(C)S(=O)(=O)c1ccc(C(=O)NCCSc2c(-c3ccc(Cl)cc3)[nH]c3ccccc23)cc1,-31.7,–
CCCc1cc(N2CCN(c3cccc(C)c3C)CC2)n2cnnc2n1,-72.5,–
Cc1ccc(C(=O)Nc2ccc(S(=O)(=O)N(Cc3ccccc3)c3ccccc3)cc2)cc1,-32.1,–
CCN(CC)c1ccc(NC(=O)COCc2cc(-c3ccc4c(c3)OCO4)on2)c(C)c1,-33.1,–
CCOC(=O)c1cnc2ccc(OC)cc2c1Nc1ccc(OCc2ccccc2Cl)cc1,-79.2,–
CCc1cccc(-n2nnc(S(=O)(=O)c3ccc(OC)cc3)c2C)c1,-47.9,–
COc1ccc(-c2noc(Cn3c(=O)c4ccccc4n(CC(=O)Nc4cccc(C(F)(F)F)c4)c3=O)n2)cc1,-22.2,–
O=C(Cn1c(=O)oc2cc(S(=O)(=O)N3CCCCC3)ccc21)NCc1ccc(F)cc1,-27.8,–
CC1CCN(C(=O)CSc2nnc(NC(=O)Nc3ccccc3)s2)CC1,-27,–
COc1ccc(C)cc1NC(=O)CN1CCCN(S(=O)(=O)c2ccc(Br)cc2)CC1,-26.8,–
